Screening results as filed in PubChem BioAssay.
Hits are enriched below; roughly 3.1% of the tested compounds scored in any of these assays.
GSIS activator = GLuc luminescence reporter in INS-1E cells, primary screen for activators of glucose-dependent secretion of insulin; INS-1E GLuc reporter insulin secretion, 2-3 h; activation, % at 16.6 µM; 0.61% of 370,000 active; AID 743287;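 active = lowest replicate activation of at least 40%, so every replicate reaches that level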;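 also: 0% = median of neutral control wells and 100% = median of IBMX positive control wells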
DENV2 CPE = protects cells from dengue virus 2 cytopathic effect | DENV2-infected cells, cytopathic effect rescue, plate reader | CPE inhibition, % at 9.99 µM | 1.7% of 350,000 active; in the data active = CPE inhibition above about 20%, passing the limit was not always enough; inconclusive = no clear call, values can overlap the other calls; tested in BHK-21 cells;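 also: 0% = median of neutral control wells and 100% = median of positive control wells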
RAD54 branch = inhibitors of human RAD54 branch migration; Q92698; RAD54 Holliday junction branch migration, FAM/BHQ fluorescence; inhibition, % at 10.4 µM; 0.14% of 360,000 active; AID 602329;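 active = mean normalized replicate activity at least 40 and at least half of replicates scoring 40 or more; inconclusive = only one of the two criteria met; inactive = mean below 40 and under half of replicates reaching 40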;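 also: 0% = median of neutral control wells and 100% = median of positive control wells; inhibitors cause a drop in the FAM fluorescence signal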
RAD52 anneal inh = inhibitors of human RAD52 DNA annealing | 0.46% of 360,000 active | recombinant RAD52 DNA annealing, FRET fluorescence | inhibition, % at 18.7 µM | AID 651710;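 active = every replicate showing at least 50% inhibition; inconclusive = mean inhibition at least 50% but not in every replicate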
dFosB act = enhances mouse delta FosB homodimer DNA binding; purified delta FosB, TAMRA-CDK5 oligo fluorescence polarization; percent of positive-control signal above neutral wells; activation, % at 25 µM; 0.99% of 340,000 active;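 active = mean activation above about 17%, with every replicate also reaching it, limit read from the data, passing the limit was not always enough; inconclusive = only one of the two conditions met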
AF4-AF9 inh = blocks AF4 peptide binding to human AF9 | 0.47% of 350,000 active | AlphaScreen, biotin-AF4 peptide binding to FLAG-AF9 | AID 651704 | P42568 | inhibition, % at 10 µM;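 active = every replicate reaching a set inhibition limit, whatever the replicate mean, cut at about 25% in these data; inconclusive = mean inhibition reaches that limit but some replicates miss it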;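 also: 0% = plate neutral control median and 100% = total signal loss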
Target sequence (P42568 whole entry, looked up): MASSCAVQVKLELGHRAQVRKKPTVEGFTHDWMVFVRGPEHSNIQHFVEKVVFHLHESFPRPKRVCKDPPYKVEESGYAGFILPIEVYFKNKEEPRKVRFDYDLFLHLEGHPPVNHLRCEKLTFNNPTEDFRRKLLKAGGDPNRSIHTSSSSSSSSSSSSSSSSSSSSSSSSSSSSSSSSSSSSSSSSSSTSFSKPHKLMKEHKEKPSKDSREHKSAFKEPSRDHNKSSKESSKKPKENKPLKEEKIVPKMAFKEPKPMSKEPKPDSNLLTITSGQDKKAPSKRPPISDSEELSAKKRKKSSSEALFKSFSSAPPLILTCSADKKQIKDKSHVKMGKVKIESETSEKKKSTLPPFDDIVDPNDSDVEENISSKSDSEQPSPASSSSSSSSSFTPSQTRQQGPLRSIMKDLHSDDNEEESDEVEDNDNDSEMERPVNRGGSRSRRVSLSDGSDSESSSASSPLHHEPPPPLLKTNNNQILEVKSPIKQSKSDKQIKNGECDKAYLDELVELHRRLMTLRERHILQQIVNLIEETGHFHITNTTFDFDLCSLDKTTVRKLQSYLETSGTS
Active calls of the source: *; ? = inconclusive; / = no result given; ! = a repeat was not active.

SMILES	GSIS activator	DENV2 CPE	RAD54 branch	RAD52 anneal inh	dFosB act	AF4-AF9 inh
CO[C@@H]1CN(C)C(=O)c2cc(NS(=O)(=O)Cc3ccccc3)ccc2OC[C@@H](C)NC[C@H]1C	6.5	11.2	5.7	5.6	/	3.2
O=C(C[C@H]1CC[C@@H]2[C@H](COC[C@@H](O)CN2C(=O)c2ccccn2)O1)NC1CCC1	1.1	-7.4	3.7	1.2	/	-1.2
CCCN1C[C@@H](C)[C@H](OC)CN(C)C(=O)c2cc(NC(=O)COC)ccc2OC[C@@H]1C	-3.2	/	-0.3	/	/	/
OC(COC(c1ccc(F)cc1)c1ccc(F)cc1)CN1CCCC1 (stereo not drawn)	-12.0	40.5*	-6.2	-6.5	9.1	2.5
C[C@@H]1CN([C@H](C)CO)C(=O)c2c(c3ccccc3n2C)-c2ccccc2CO[C@@H]1CN(C)S(=O)(=O)c1ccc(Cl)cc1	-3.7	-1.4	-1.9	12.0	/	4.8
C=CCN=c1sc(C(=O)OC)cc(=O)n1CC=C	49.9*	/	-3.6	/	-3.7	/
O=C(N[C@@H]1CC[C@@H](CCNS(=O)(=O)c2ccc(F)cc2)O[C@H]1CO)C1CCCC1	-2.7	-8.4	4.1	-10.6	/	1.1
C[C@@H]1CCCCO[C@H](CN(C)C(=O)NC2CCCCC2)[C@@H](C)CN([C@H](C)CO)C(=O)c2cc(NC(=O)CCCCCC(=O)Nc3ccccc3N)ccc2O1	4.8	112.1*	-2.4	0.4	/	-0.8
O=C(Nc1ccccc1)C1=C[C@H](C2CC2)C[C@H](OCCCCO)O1	-5.3	24.0*!	-1.1	4.5	0.6	-16.9
CCc1ccc(OCc2nnc(SCC(=O)NC3CCCCC3)o2)cc1	-11.8	-5.7	6.2	-9.6	-2.9	-2.0
O=C(c1cc(C(=O)N2CCOCC2)c2nc3ccccc3n2c1)c1cc(Cl)cc(Cl)c1O	7.4	-5.1	/	-5.1	-8.3	27.3*
O=C1C=C(c2ccc(F)c(Cl)c2)C[C@@H](c2ccc(F)cc2)C1	-6.8	23.3*	0.5	-2.2	-11.7	1.0
COCC#Cc1ccc(CC[C@H]2O[C@H]3CC[C@H](CO)O[C@H]3C[C@@H]2n2cc(C3CC3)nn2)cc1	/	-2.8	/	-13.3	/	-0.2
COCCn1c(=O)[nH]c2cc(C(=O)Nc3cc(OC)c(OC)c(OC)c3)ccc2c1=O	46.9*	1.2	-5.9	0.6	1.0	4.5
COc1ccc2c3c(n(C)c2c1)[C@@H](CO)N(C(=O)C1CCC1)CC31CCN(C)CC1	7.5	4.8	/	8.3	/	2.9
C[C@@H]1CN([C@@H](C)CO)S(=O)(=O)c2ccc(-c3cccnc3)cc2O[C@H]1CN(C)CC1CC1	2.9	/	/	/	/	-1.9
COc1ccc(NC(=O)Nc2cccc3c2O[C@@H](CN(C)C(=O)Nc2ccc(F)cc2)[C@H](C)CN([C@H](C)CO)C3=O)cc1	1.4	-2.4	15.4	4.8	/	0.1
CCCCCCn1c(N(CC)CC)nc2c1c(=O)[nH]c(=O)n2C	61.9*	/	8.6	/	-0.1	/
C[C@@H]1CN([C@@H](C)CO)C(=O)Cc2cc(NC(=O)C3CCCCC3)ccc2O[C@@H]1CN(C)C(=O)Nc1ccc(F)cc1	3.8	-1.1	-18.9	15.0	/	-2.5
CN(C)c1ccc(/C=C(\NC(=O)c2ccccc2)C(=O)NCCN2CCOCC2)cc1	40.5*	1.7	-38.8	-76.1	-8.5	0.9
Brc1ccc(-c2nnc(-c3cccnc3)o2)cc1	-5.9	81.6*	/	1.4	-8.3	/
CCCC(=O)Nc1ccc2c(c1)C(=O)N(C)[C@@H]1CC[C@H](CC(=O)NCCCN(C)C)O[C@@H]1CO2	-8.1	4.9	-8.5	2.0	/	0.2
CCCCCCCNC(=O)C1(CC2CC(c3ccccc3)=NO2)CCN(C(=O)c2ccccc2)CC1 (stereo not drawn)	/	23.8*	1.6	-12.6	-14.2	8.8
C[C@H]1CN([C@@H](C)CO)C(=O)c2cc(NC(=O)Nc3cccc4ccccc34)ccc2O[C@H]1CN(C)S(=O)(=O)c1ccc(F)cc1	-4.5	2.3	-13.1	-24.3	/	0.6
CCN(CC)S(=O)(=O)c1cccc(C(=O)NCC2(N3CCOCC3)CCCCC2)c1	-21.9	95.5*	9.5	-14.7	-9.1	2.6
SMILES	GSIS activator	DENV2 CPE	RAD54 branch	RAD52 anneal inh	dFosB act	AF4-AF9 inh
CCC(=O)Nc1ccc2c(c1)OC[C@@H](C)N(Cc1cccnc1)C[C@H](C)[C@@H](OC)CN(C)C2=O	7.9	47.7*	-10.9	6.5	/	-14.4
C[C@H]1CN([C@@H](C)CO)C(=O)c2cccc(NC(=O)Nc3cccc4ccccc34)c2O[C@@H]1CN(C)C(=O)Nc1ccc(F)cc1	-18.3	-8.3	2.6	-2.9	/	6.4
COc1cccc(NC(=O)c2oc3ccc(S(=O)(=O)N4CCOCC4)cc3c2C)c1	10.3	/	/	-25.0	-10.9	-0.1
Cc1ccccc1-c1cnc(C(O)c2cccc(C)c2C)[nH]1 (stereo not drawn)	-5.4	20.6*	9.0	-4.5	/	0.1
COc1ccc2nc(-c3cccc(N)c3)[nH]c2c1	5.6	/	15.9	/	-1.4	/
C[C@H](CO)N1C[C@H](C)[C@H](CN(C)Cc2ccc(C(=O)Nc3ccccc3N)cc2)Oc2ccc(NS(=O)(=O)c3cn(C)cn3)cc2CC1=O	6.6	-4.9	/	8.0	/	1.1
CO[C@H](CN(C)Cc1ccc2c(c1)OCO2)[C@@H](C)CN(C(=O)Nc1ccc(F)cc1)[C@@H](C)CO	-5.4	-0.5	-6.6	-27.2	/	2.3
C[C@@H]1CN([C@@H](C)CO)C(=O)c2cc(NC(=O)CCC(F)(F)F)ccc2O[C@@H]1CN(C)C(=O)Nc1ccc2c(c1)OCO2	18.6	31.2*	-14.9	25.2	/	0.2
COCC(=O)Nc1ccc2c(c1)C(=O)N(C)[C@@H]1CC[C@@H](CC(=O)NC3CCCC3)O[C@@H]1CO2	11.8	6.1	5.7	/	/	/
C[C@H]1CN([C@@H](C)CO)C(=O)c2cc(C#CCc3ccccc3)cnc2O[C@@H]1CN(C)C(=O)C1CCC1	36.9	10.8	/	11.6	/	-4.8
COC(=O)CCCC1=CC2=CC(=O)C(C)(OC(=O)c3cccs3)C(=O)C2=CN1CCc1ccccn1 (stereo not drawn)	-6.1	24.2*	-7.2	-31.5	-10.0	-3.5
CC(C)C[C@@H]1O[C@H](CCc2ccccc2)Cc2[nH]c(=S)[nH]c(=O)c21	-26.0	5.6	/	-12.2	/	-24.8
C[C@@H]1CN([C@H](C)CO)C(=O)c2cccc(N(C)C)c2O[C@H]1CN(C)C(=O)NC1CCCCC1	4.5	-7.0	0.7	2.9	/	-0.3
C[C@H](CO)N1C[C@H](C)[C@H](CN(C)Cc2ccc(-c3ccccc3)cc2)Oc2c(NC(=O)Nc3ccc4c(c3)OCO4)cccc2C1=O	-12.4	20.8*	-1.4	-54.3	/	13.4
C[C@H](CO)N1C[C@H](C)[C@@H](CN(C)Cc2ccc3c(c2)OCCN3C)OCc2ccccc2-c2c(n(C)c3ccccc23)C1=O	-6.9	37.3*	/	24.4	/	30.8*
COc1cc(/C=N/NC(=O)CNC(=O)c2cccs2)ccc1O	45.9*	-2.7	8.1	-12.4	-13.4	-0.4
C[C@H](CO)N1C[C@H](C)[C@@H](CN(C)Cc2ccc3c(c2)OCO3)Oc2ccc(NC(=O)Nc3cccc4ccccc34)cc2CC1=O	-0.5	-4.9	29.9	54.7*	/	7.1
C[C@@H]1CCCCO[C@@H](CN(C)C(=O)c2ccccc2)[C@@H](C)CN([C@@H](C)CO)C(=O)c2cc(NS(=O)(=O)c3ccc(F)cc3)ccc2O1	-3.5	121.1*	-7.0	2.1	/	-0.1
